Measurements from PubChem BioAssay AID488847 (NMMLSC, 2010).
The whole screen tested about 330,000 compounds, of which about 1,900 (0.58%) were called active. The sample as a whole holds a higher share of actives than the screen did. Unmarked numbers belong to inactive results.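 How the source made its calls: active means inhibition of aptamer binding above 40%, roughly 3 SD of noise, on plates passing a quality check; inactive means the rest.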

biological target: Beta-adrenergic receptor kinase 1 (Homo sapiens) (UniProt P25098); test: compounds blocking aptamer binding on GRK2 – biochemical, human GRK2, bead flow cytometry, HTS, primary screen (AID 488847); conditions: FAM-aptamer displacement from GRK2, at 10 µM, active compounds read high;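 further: median bead fluorescence of bound FAM aptamer so fluorescent compounds give negative values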
Sequence (P25098 whole entry, looked up): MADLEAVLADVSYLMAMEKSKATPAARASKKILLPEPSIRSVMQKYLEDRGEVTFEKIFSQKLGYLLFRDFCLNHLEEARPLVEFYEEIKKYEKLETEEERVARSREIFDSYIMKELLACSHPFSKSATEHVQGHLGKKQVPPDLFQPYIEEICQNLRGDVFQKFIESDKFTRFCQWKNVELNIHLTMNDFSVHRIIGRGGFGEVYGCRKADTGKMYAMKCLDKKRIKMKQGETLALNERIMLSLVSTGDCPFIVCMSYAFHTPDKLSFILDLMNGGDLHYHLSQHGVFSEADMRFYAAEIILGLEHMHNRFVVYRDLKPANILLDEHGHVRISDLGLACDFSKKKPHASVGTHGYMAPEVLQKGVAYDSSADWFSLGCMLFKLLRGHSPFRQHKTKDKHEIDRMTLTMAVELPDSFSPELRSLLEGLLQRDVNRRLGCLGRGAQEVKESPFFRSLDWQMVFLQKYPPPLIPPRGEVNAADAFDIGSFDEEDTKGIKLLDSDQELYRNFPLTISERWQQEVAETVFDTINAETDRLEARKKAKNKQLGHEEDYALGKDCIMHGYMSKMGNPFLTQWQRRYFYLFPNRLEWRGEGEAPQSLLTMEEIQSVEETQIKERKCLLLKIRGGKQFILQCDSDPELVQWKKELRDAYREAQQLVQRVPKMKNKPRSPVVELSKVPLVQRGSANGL

| Structure (SMILES) | inhibition of aptamer binding |
| --- | --- |
| COC(=O)c1c(C)[nH]c(C)c1-c1ccc([N+](=O)[O-])cc1 | 0% |
| COc1ccc(Nc2nc(=O)[nH]nc2C)cc1 | 4% |
| Cn1c(=O)c2c(nc(N3CCOCC3)n2CCNC2=NCCC2)n(C)c1=O | 83% (active) |
| Cc1cccc(Nc2ccccc2C(=O)NCc2ccco2)c1C | 0% |
| CCCNc1c(N)c(=O)c1=O | 6% |
| CC(Sc1nncn1C)C(=O)Nc1cc(C(F)(F)F)ccc1N1CCOCC1 (stereo not drawn) | 0% |
| O=C(CNC(=O)c1ccc(Br)o1)Nc1ccccc1 | 1% |
| Cc1ccc(-c2cc(C(=O)NC3CCN(Cc4ccccc4)CC3)c3ccccc3n2)cc1 | 0% |
| CCOC(=O)C1CCCN(CCSc2ccc(C)cc2)C1 (stereo not drawn) | 0% |
| Cc1cc(C(=O)NC2CCN(Cc3ccccc3)CC2)n[nH]1 | 50% (active) |
| CC1CCCCC1NC(=O)CN1CCC(O)(c2ccc3c(c2)OCO3)CC1 (stereo not drawn) | 1% |
| CCOc1ccc(OCC)c(NC(=O)CCS(=O)(=O)c2ccc(C)cc2)c1 | 0% |
| CC(Sc1cccc[n+]1[O-])C(=O)Nc1cccc(S(=O)(=O)N2CCOCC2)c1 (stereo not drawn) | 1% |
| O=C(OCc1nnc(-c2ccccc2)o1)c1cc(=O)[nH]c2ccccc12 | 3% |
| CC(=O)c1ccc(OCC(O)CN2CCN(S(=O)(=O)c3cccc(Br)c3)CC2)cc1 (stereo not drawn) | 88% (active) |
| S=C(NNC(=S)NC1CC2CCC1C2)NC1CC2C=CC1C2 (stereo not drawn) | 0% |
| O=C(OCC1O[C@@H](OC(=O)c2cc(O)c(O)c(O)c2)[C@@H](OC(=O)c2cc(O)c(O)c(O)c2)[C@@H](OC(=O)c2cc(O)c(O)c(O)c2)[C@@H]1OC(=O)c1cc(O)c(O)c(O)c1)c1cc(O)c(O)c(O)c1 (stereo partly drawn) | 1% |
| CC1c2nc3ccccc3n2C(CC(=O)NCCCN2CCOCC2)C(=O)N1Cc1ccccc1 (stereo not drawn) | 0% |
| Cc1nc(Nc2ccc3c(c2)OCCO3)c2nnn(Cc3ccccc3Cl)c2n1 | 0% |
| CCN1C(=O)[C@H]2[C@@H](c3ccc(SC4CCCCC4)c(OC)c3)N[C@@](Cc3ccccc3)(C(=O)OC)[C@H]2C1=O | 0% |
| Cc1cccc(C(=O)OCC(=O)Nc2sc3c(c2C#N)CCC3)c1 | 6% |
| CN(C)c1ccc(NC(=S)N(CCc2ccccc2)C2CC(=O)N(c3c(Cl)cccc3Cl)C2=O)cc1 (stereo not drawn) | 1% |
| CCN1/C(=C\c2ccc3ccccc3[n+]2CC)Sc2cc(C)ccc21 | 96% (active) |
| COc1ccc2oc(C(=O)N(CC(C)C)C3CCS(=O)(=O)C3)c(C)c2c1 (stereo not drawn) | 0% |

| Structure (SMILES) | inhibition of aptamer binding |
| --- | --- |
| Cc1ccc(Nc2nc(N)nc(CN3CCN(Cc4ccccc4)CC3)n2)cc1Cl | 1% |
| COc1cc(OC)c(C2=NOC(C(=O)Nc3c(C)n(C)n(-c4ccccc4)c3=O)C2)cc1Cl (stereo not drawn) | 1% |
| C1=C(CCNc2ncnc3c2cnn3-c2ccccc2)CCCC1 | 0% |
| CN1CCN(c2nc3c(c(=O)[nH]c(=O)n3C)n2Cc2cccc3ccccc23)CC1 | 0% |
| C[C@@H](O)c1nc2ccccc2n1N | 0% |
| C=CCOc1ccc(/C=C/C(=O)OC(C)C(=O)Nc2ccc(NC(C)=O)cc2)cc1 (stereo not drawn) | 1% |
| O=C(NCCCN1CCCCCC1)c1ccc(N2CCCC2=O)cc1 | 43% (active) |
| CC(=O)c1ccc(N2CCN(C(=O)c3ccc4nc[nH]c4c3)CC2)cc1 | 66% (active) |
| Cc1ccc(S(=O)(=O)CCC(=O)OCC(=O)NCCc2ccc(S(N)(=O)=O)cc2)cc1 | 0% |
| C/C(=N\Nc1nc2ccccc2[nH]1)c1cccs1 | 100% (active) |
| COc1cc(/C=N/NC(=O)c2ccc(N3CCCC3=O)cc2)ccc1O | 49% (active) |
| COC(=O)N/N=C/c1ccc(/C=N/NC(=O)OC)cc1 | 87% (active) |
| COCc1ccc(CN2CCC(Oc3ccc(C(=O)NCc4ccccn4)cc3)CC2)o1 | 0% |
| Cc1ccc(-n2ncc3c2CC(C)(C)CC3NC(=O)Cc2c(C)noc2C)cc1 (stereo not drawn) | 3% |
| O=C(O)C1CCN(C(=O)OCc2ccccc2)CC1 | 0% |
| COc1ccc(C(=O)NCCNc2ccc([N+](=O)[O-])cn2)cc1 | 45% (active) |
| COc1ccc(Nc2ncnc3sc(C)cc23)cc1 | 0% |
| O=C(COc1ccccc1)NCCc1nc2ccccc2[nH]1 | 59% (active) |
| CCn1c(CNC(=O)c2ccccc2)nnc1SCC(=O)N1CCN(c2ccccc2)CC1 | 0% |
| CC(CC(=O)Nc1ccccc1)n1ccnc1 (stereo not drawn) | 1% |
| CC(=O)N1CCN(CC(=O)Nc2ccc(C)c(F)c2)CC1 | 1% |
| COc1cc(OC)cc(C(=O)OCC(=O)Nc2sccc2C(N)=O)c1 | 0% |
| O=C(/C=C/c1ccc(N2CCOCC2)cc1)c1ccccc1 | 0% |
| COc1ccc(Cl)cc1NC(=O)COC(=O)c1ccc(Br)o1 | 0% |

| Structure (SMILES) | inhibition of aptamer binding |
| --- | --- |
| Cc1ccc(OCCNC(=O)CCNS(=O)(=O)c2ccc(Br)cc2)cc1 | 1% |
| CC(C)=C(NC(=O)c1ccco1)C(=O)NCCc1nc2ccccc2[nH]1 | 0% |
| CCOC(=O)c1c(C)[nH]c(C)c1S(=O)(=O)NCCCc1ccco1 | 0% |
| Cc1cc2c(cc1S(=O)(=O)CCC(=O)NCc1ccccc1)OCC(=O)N2 | 2% |
| Cc1cc2cc(CNC(=O)c3ccc(S(=O)(=O)N4CCOCC4)cc3)ccc2[nH]1 | 3% |
| O=C1CCCC2=C1C(c1cccs1)CC(=O)N2c1ccc(F)cc1 (stereo not drawn) | 0% |
| CN(C)S(=O)(=O)c1cccc(C(=O)OCC(=O)N2CCCC2=O)c1 | 0% |
| CCOc1cc(NC(=S)NCc2ccco2)c(OCC)cc1NC(=O)c1ccco1 | 0% |
| CCCCN(C(=O)c1ccc(C)o1)c1c(N)n(CCCC)c(=O)[nH]c1=O | 0% |
| CCOC(=O)c1ccc(NC(=O)c2c(NCc3ccccc3)[nH]c(=O)[nH]c2=O)cc1 | 5% |
| COc1ccc(S(=O)(=O)N2CN(CCc3ccc(OC)c(OC)c3)c3nc4ccccc4nc32)cc1 | 3% |
| Cc1ccc(-c2nc(CS(=O)CC(=O)NC3CCCC3)c(C)o2)cc1 (stereo not drawn) | 0% |
| C/C(=N\NC(=S)NCc1ccccc1)C1CCCCC1 | 1% |
| O=C(Nc1ccc(-c2nnc(-c3ccccc3)o2)cc1)c1ccc(Br)o1 | 92% (active) |
| O=C(CSc1ccccc1)Nc1cccc(S(=O)(=O)N2CCOCC2)c1 | 2% |
| COCCn1c(SCC(=O)c2[nH]c(C)c(C(C)=O)c2C)nc2ccccc2c1=O | 0% |
| CCOC(=O)c1sc2nc(CSCC(=O)OCc3ccc(C(=O)OC)o3)[nH]c(=O)c2c1C | 2% |
| CCNS(=O)(=O)c1ccc(CCC(=O)N2CCN(c3cc(Cl)ccc3C)CC2)cc1 | 0% |
| CCOc1ccc(S(=O)(=O)Nc2cccc(C(=O)NCC3(N4CCCCC4)CCCCC3)c2)cc1 | 0% |
| COc1cc(NS(=O)(=O)c2ccc3ccccc3c2)c2ncccc2c1 | 0% |
| N/C(=N\OC(=O)CCC1CCCCC1)c1ccccn1 | 0% |
| Cc1nn(Cc2ccc(F)cc2)c(C)c1NC(=O)c1noc2c1CCc1ccccc1-2 | 73% (active) |
| Cc1ccc(NN=Nc2nc3c([nH]2)c(=O)n(C)c(=O)n3C)cc1 | 0% |
| CCN1C(=O)[C@H]2[C@@H](c3ccc(-c4ccc(OC)cc4)cc3)N[C@@](Cc3ccccc3)(C(=O)OC)[C@H]2C1=O | 43% (active) |

| Structure (SMILES) | inhibition of aptamer binding |
| --- | --- |
| O=C(Nc1ccc(N2CCOCC2)cc1)c1cccc(S(=O)(=O)N2CCOCC2)c1 | 2% |
| O=C(N[C@H]1C/C=C\C(c2ccc(F)cc2)N(Cc2ccccc2)C(=O)C1)OCC1c2ccccc2-c2ccccc21 (stereo partly drawn) | 0% |
| COc1cc(C(=O)N(Cc2ccc(N(C)C)cc2)C2CCS(=O)(=O)C2)cc(OC)c1OC (stereo not drawn) | 0% |
| CN(CCC#N)c1ncnc2scc(-c3ccccc3)c12 | 3% |
| Cc1noc(C)c1COc1ccccc1C(=O)N(C)CC(=O)Nc1cccc(F)c1 | 1% |
| Cc1ccccc1CSc1nnc(-c2ccccc2)c(=O)[nH]1 | 3% |
| Nc1ccc2nc3c(=O)[nH]c(=S)[nH]c3nc2c1 | 70% (active) |
| COc1ccc(Cn2c(=S)[nH]c3cc(C(=O)N4CCCCC4)ccc3c2=O)cc1 | 2% |
| Cc1cccc(OCC(O)CN2CCN(S(=O)(=O)c3ccc(C)cc3C)CC2)c1 (stereo not drawn) | 1% |
| O=C1CCCN1C(=O)COc1ccc([N+](=O)[O-])cc1 | 1% |
| C/C=C\C=C\C(=O)N1CC2(CC(c3cccc(NC(=O)/C(C)=C\C)c3)=NO2)C[C@H]1C(N)=O (stereo partly drawn) | 1% |
| CCn1cnc2scc(-c3ccc(C)c(C)c3)c2c1=O | 0% |
| CCCc1nc2ccccc2c(C(=O)OCc2nnc(-c3cc(OC)c(OC)c(OC)c3)o2)c1CC | 41% (active) |
| Cn1c(=O)[nH]c(=O)c2c1nc(N1CCN(CCO)CC1)n2CCSc1nc2ccccc2s1 | 0% |
| CCCCn1c(N)c(N(CCC(C)C)C(=O)c2ccc([N+](=O)[O-])o2)c(=O)[nH]c1=O | 55% (active) |
| COCCN(C(=O)c1ccccc1F)c1c(N)n(Cc2ccccc2)c(=O)[nH]c1=O | 2% |
| O=C(CCS(=O)(=O)c1ccc(Br)cc1)NCCc1ccc(Cl)cc1 | 49% (active) |
| CCOC(=O)c1cc(-c2nnc(-c3cc(OC)c(OC)c(OC)c3)o2)c(C)nc1C | 1% |
| COc1cc(C(=O)Nn2c(CC(C)C)nc3ccccc3c2=O)cc(OC)c1OC | 0% |
| Cc1ccc(/C=C2/SC(=S)N(CCC(=O)NCCCN3CCOCC3)C2=O)cc1 | 5% |
| CCCc1noc2c1/C(=N\O)CCC2 | 0% |
